From PubChem BioAssay
The source made the active and inactive calls.

How the values were obtained:
[1] = compound effects on lung adenocarcinoma cell viability – A549, calcein-AM fluorescence, 48 h, basal, profiling panel (AID 1162); conditions: higher = more signal
[2] = compound effects on differentiated 3T3-L1 adipocyte viability – cell-based, 3T3-L1 adipocytes, calcein-AM fluorescence, 48 h, basal, profiling panel (AID 1163); conditions: 3T3-L1 adipocytes viability, higher = more signal
[3] = compound effects on hepatocellular carcinoma cell viability – HepG2, calcein-AM fluorescence, 48 h, basal, profiling panel (AID 1164); conditions: higher = more signal
[4] = compound effects on multiple myeloma cell viability – MM1S, calcein-AM fluorescence, 48 h, basal, profiling panel (AID 1165); conditions: higher = more signal
[5] = calcein-AM signal in unstimulated myeloma cells – cell-based, calcein-AM fluorescence, 48 h, PK04 Diversity Set, profiling panel (AID 1166); conditions: RPMI8226 myeloma viability, higher = more signal;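 note: cells grown under basal conditions without added stimulus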
[6] = JC-1 mitochondrial signal, unstimulated HepG2 cells – cell-based, JC-1 fluorescence, 24 h, 100 nL compound, profiling panel (AID 1167); conditions: HepG2 mitochondrial potential, higher = more signal
[7] = JC-1 mitochondrial signal, unstimulated adipocytes – cell-based, JC-1 fluorescence, 3T3-L1 adipocytes, 24 h, 100 nL compound, profiling panel (AID 1168); conditions: JC-1 mitochondrial fluorescence, higher = more signal, called active from +8 up or from −8 down
[8] = JC-1 mitochondrial signal, unstimulated myeloma cells – cell-based, JC-1 fluorescence, RPMI8226, 24 h, 100 nL compound, profiling panel (AID 1169); conditions: JC-1 mitochondrial potential fluorescence, higher = more signal
[9] = JC-1 mitochondrial signal, unstimulated MM1S myeloma – cell-based, JC-1 fluorescence, 24 h, 100 nL compound, profiling panel (AID 1170); conditions: MM1S mitochondrial potential, higher = more signal
[10] = resazurin metabolic signal in A549 cells – cell-based, resazurin fluorescence, 24 h, PK04 Diversity Set, profiling panel (AID 1171); conditions: A549 viability, higher = more signal, called active from +8 up or from −8 down
Note: test concentration not given here.

SMILES | z-score [1] | z-score [2] | z-score [3] | z-score [4] | z-score [5] | z-score [6] | z-score [7] | z-score [8] | z-score [9] | z-score [10]
O=C1O[C@H](c2ccccc2)[C@H](c2ccccc2)N2[C@H]1[C@@H](C(=O)NC[C@H](O)c1ccccc1)[C@]1(C(=O)Nc3ccc(C#CC4(O)CCCCCC4)cc31)[C@H]2c1ccc(OCCO)cc1 | -1.2 | 0.694 | 0.643 | -1.29 | -0.587 | -1.32 | 1.78 (inactive) | -0.842 | -0.469 | 0.132 (inactive)
COc1cccc([C@@H]2[C@@H](C)CC[C@H]3C(=O)N(C)[C@@H](C(C)C)C(=O)N23)c1 | 0.908 | 0.323 | 0.445 | 0.344 | 1.44 | 0.0824 | 0.517 (inactive) | -0.338 | 0.64 | 0.65 (inactive)
CC(=O)Nc1ccc([C@H]2[C@H](C)CC[C@H]3C(=O)N4[C@@H](CC[C@@H](C)[C@@H]4c4ccc(NC(C)=O)cc4)C(=O)N32)cc1 | 1.04 | 1.1 | 0.277 | -0.715 | -0.439 | -1.16 | -0.183 (inactive) | -0.365 | -0.559 | 0.553 (inactive)
CCCC[C@@H]1C[C@H]1[C@@H](NC(=O)c1cccs1)c1ccc(Cl)cc1 | -1.36 | 1.11 | -1.02 | -0.992 | -2.99 | -1.16 | 0.53 (inactive) | -0.912 | -0.53 | 0.6 (inactive)
CCOC(=O)C[C@H]1[C@H](OC(=O)Cc2ccc3c(c2)OCO3)[C@@H](NC(=O)CC(C)C)c2cc(OCCCO)ccc2N1C(=O)c1ccccc1 | 2.34 | -0.148 | 0.978 | 0.532 | 2.13 | 1.78 | 1.58 (inactive) | -0.0658 | 0.751 | 1.16 (inactive)
CCOC(=O)C1=C[C@@H](c2ccccc2)N(S(=O)(=O)c2ccc(C)cc2)[C@H]1c1ccc(F)cc1 | -1.39 | -0.498 | -2.67 | -2.06 | -1.34 | 2.45 | -1.16 (inactive) | -0.118 | -0.00719 | 1.04 (inactive)
C=CC[C@]1(C(=O)NCC(O)CO)N=C(c2ccc(OCCCO)cc2)O[C@H]1c1ccccc1 (stereo not given in full) | 0.495 | 0.991 | 0.417 | -0.176 | 0.213 | -0.0851 | -0.386 (inactive) | -0.895 | 0.334 | 0.912 (inactive)
CCC#CCN(Cc1ccccc1Br)[C@H](/C=C/c1ccccc1)[C@@H](O)Cc1ccccc1 | 0.178 | -0.0581 | -0.124 | -0.227 | -2.42 | -2.35 | -1.44 (inactive) | -0.608 | -0.32 | 1.36 (inactive)
CC(C)[C@H]1NC(=O)[C@@]23C(=O)N[C@@H](Cc4ccccc4)C2[C@H](C)[C@@]2(C)O[C@H]2C3/C=C/C/C=C\CNC(=O)[C@H](C)NC1=O (stereo not given in full) | 0.011 | 0.657 | -0.614 | 0.434 | -0.938 | -0.458 | -0.0933 (inactive) | 0.279 | 0.498 | 0.0653 (inactive)
COc1cccc([C@H]2N[C@H](C(=O)O)CC[C@@H]2C)c1 | 0.0912 | 2.03 | -0.175 | 0.543 | -1.36 | 1.16 | 0.75 (inactive) | -0.358 | 0.632 | -0.336 (inactive)
CCCC[C@H]1OB(O)C[C@H]2C1=C(COC)C[C@H]1C(=O)N(Cc3ccccc3)C(=O)[C@H]12 | 0.485 | 0.938 | -0.0393 | 0.405 | -0.537 | 0.987 | 0.835 (inactive) | 0.361 | 1.46 | 0.272 (inactive)
CCN1C(C)=C(C(=O)OC)[C@@H](c2ccccc2)N2C(=O)[C@@]3(C(=O)OC)O[C@@]12[C@@H]1C(=O)N(C)C(=O)[C@@H]13 | 0.0516 | 0.59 | -0.616 | -1.51 | 0.68 | 0.684 | 1.15 (inactive) | 0.644 | -0.196 | 0.363 (inactive)
C=CC[C@@]1(C(=O)NCC(O)CO)N=C(c2ccc(OCCCO)cc2)O[C@@H]1c1ccccc1CN=[N+]=[N-] (stereo not given in full) | 2.22 | 0.0076 | 0.816 | 0.92 | 0.0295 | 1.41 | 1.62 (inactive) | -0.153 | -0.873 | 0.047 (inactive)
[N-]=[N+]=NCc1ccccc1C[C@@]1(C(=O)N2CCOCC2)N=C(c2ccc(OCCCO)cc2)O[C@@H]1c1ccccc1N=[N+]=[N-] | -0.884 | 0.913 | -0.848 | -2.19 | -2.3 | 0.944 | 1.11 (inactive) | -0.982 | -0.891 | -1.75 (inactive)
CCOC(=O)C1=CC[C@@H](c2ccccc2)N(S(=O)(=O)c2ccc(C)cc2)[C@H]1C | -1.54 | -0.956 | -1.21 | -1.6 | -1.77 | 3.96 | 0.775 (inactive) | -0.198 | -1.22 | 0.0723 (inactive)
C=CCOC(=O)[C@@H]1[C@H]2C(=O)O[C@H](c3ccccc3)[C@H](c3ccccc3)N2[C@H](c2ccc(OCCOC(=O)[C@H]3C[C@H]4C(=O)N5CCC[C@H]5C(=O)N4[C@H]3c3ccc(O)cc3)cc2)[C@@]12C(=O)Nc1ccccc12 | 0.17 | 1.25 | -1.06 | -0.222 | -0.931 | -1.16 | 0.597 (inactive) | -0.674 | -0.393 | -0.0653 (inactive)
CO[C@H]1COC(=O)CC=C[C@H](C)[C@@H](OC)COC(=O)[C@H](Cc2ccccc2)NC(=O)CC=C[C@@H]1C | 0.0767 | 1.57 | 0.219 | 0.196 | 0.988 | 0.566 | 0.746 (inactive) | -0.0213 | 1.14 | 0.345 (inactive)
C[C@]1(C(=O)NCc2ccccc2)c2ccccc2C(=O)N(Cc2cc(C(F)(F)F)cc(C(F)(F)F)c2)[C@H]1c1ccc(CO)cc1 | 0.0361 | 1.95 | 0.292 | -0.951 | -1.46 | 1.07 | -0.122 (inactive) | -0.155 | -0.177 | 0.805 (inactive)
Cc1ccc(S[C@]2(C(=O)NCCCN(C)C)CC(=O)N(Cc3ccccc3)[C@@H]2c2ccc(CO)cc2I)cc1 | 1.03 | 0.927 | 0.914 | -3.64 | -2.38 | 1.65 | -0.645 (inactive) | -0.643 | -0.822 | 0.0027 (inactive)
O=C(N1CCCCC1)[C@@]1(CCS(=O)(=O)c2ccccc2)N=C(c2ccc(OCCCO)cc2)O[C@H]1c1ccccc1 | -1.35 | 1 | -1.12 | -2.25 | -3.55 | 2 | -0.751 (inactive) | -0.72 | -2.09 | -0.908 (inactive)
CCOC(=O)C[C@H]1[C@H](OC(=O)c2cc3ccccc3oc2=O)[C@@H](NC(=O)c2ccc3ccccc3c2)c2cc(OCCCO)ccc2N1C(=O)c1ccc2ccccc2n1 | 0.418 | 1.48 | -0.0664 | 0.555 | 0.167 | 0.158 | -0.0237 (inactive) | -0.233 | 0.197 | -0.194 (inactive)
CCCCCCc1nc(-c2cc(C)c(OC)c(C)c2)cc2c1[Si](C(C)C)(C(C)C)O[C@H]2c1ccccc1 | 0.723 | -0.185 | -0.59 | -0.0523 | -0.942 | 0.201 | -0.152 (inactive) | 0.77 | -0.683 | 0.732 (inactive)
[N-]=[N+]=NCc1ccccc1C[C@@]1(C(=O)O)N=C(c2ccc(OCCCO)cc2)O[C@@H]1c1ccccc1N=[N+]=[N-] | 0.593 | 0.0001 | 0.435 | -1.52 | -2.27 | -1.58 | 0.428 (inactive) | -0.898 | -1.31 | -1.32 (inactive)
NC(=O)NCC#Cc1ccc2c(c1)[C@]1(C(=O)N2)[C@H](C(=O)N2CCCCCCC2)[C@H]2C(=O)O[C@H](c3ccccc3)[C@H](c3ccccc3)N2[C@@H]1c1ccccc1OCCO | -0.21 | 1.36 | -0.0395 | -2.48 | -0.583 | -1.25 | 1.03 (inactive) | -0.56 | -0.693 | 1.28 (inactive)
[N-]=[N+]=NCc1ccccc1C[C@]1(C(=O)N2CCCCC2)N=C(c2ccc(OCCCO)cc2)O[C@H]1c1ccccc1CN=[N+]=[N-] | 0.0482 | 0.628 | -0.503 | -2.92 | -4.22 | 0.675 | -0.539 (inactive) | -1.19 | -1.69 | -0.179 (inactive)
C[C@@H]1CC[C@H]2C(=O)N3[C@@H](CC[C@@H](C)[C@@H]3c3cccc(N4CCOCC4)c3)C(=O)N2[C@H]1c1cccc(N2CCOCC2)c1 | 0.197 | 1.3 | -0.894 | 0.467 | -0.267 | 1.03 | 0.543 (inactive) | -0.685 | 0.713 | 1.05 (inactive)
COc1ccc([Si](C)(C)[C@H]2[C@H](CCO)O[C@@]3(C(=O)N(Cc4ccc(N5CCCCC5=O)cc4)c4ccccc43)[C@@H]2C)cc1 | -0.124 | 0.705 | -0.263 | -2.59 | -0.628 | 1.05 | 1.04 (inactive) | -0.48 | -0.119 | -2.32 (inactive)
Cc1ccc([C@@H]2CC=C(C(=O)O)[C@H](c3ccccc3)N2S(=O)(=O)c2ccc(C)cc2)cc1 | -0.612 | 0.557 | -0.825 | -0.251 | -2.2 | -0.957 | 0.289 (inactive) | -0.373 | 0.511 | -0.997 (inactive)
CC(=O)NCCCC[C@@H]1NC(=O)[C@@H]2C[C@H](C(=O)NCCCCCNC(=O)CS)[C@H](c3ccc(O)cc3)N2C1=O | 1.69 | 0.349 | -0.0748 | 0.372 | 1.33 | 1.36 | 0.985 (inactive) | -0.418 | -0.559 | 1.46 (inactive)
